Bioassay records from PubChem.
A647 fluor – qHTS Assay for Spectroscopic Profiling in A647 Spectral Region | max dye-equivalent concentration, M | Compound fluorescence, A647 channel (570/671 nm), Tris buffer | 59,000 tested, under 10 active;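 also: values scaled relative to a standard on each plate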
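Compound fluorescence was measured in 100 mM Tris buffer, pH 8.0, after 15 min at room temperature, using 570 nm excitation and 671 nm emission filters. Signal was normalized to a per-plate Alexa 647 standard curve and expressed as dye-equivalent concentration at each compound concentration.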
Resorufin autofl – qHTS Assay for Spectroscopic Profiling in Resorufin Spectral Region; Compound fluorescence, resorufin region 547/598 nm, buffer; stronger effect = higher value; max dye-equivalent concentration, M; hit rate 0.04% among 59,000
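Intrinsic fluorescence profiled in the resorufin window (ex 547 nm, em 598 nm) after 15 min at room temperature in pH 8.0 Tris buffer (100 mM); responses normalized against a six-point resorufin standard series as dye-equivalent concentration.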
A488 autofl – qHTS Assay for Spectroscopic Profiling in A488 Spectral Region; compound autofluorescence, A488 spectral region, dye equivalency; Compound Type: qHTS ECL - MLSMR; max dye equivalency, M; hit rate 0.1% among 59,000; AID 591, 2007
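Compounds pin-transferred into 100 mM Tris buffer, pH 8.0, incubated 15 min at room temperature, then imaged with 480 nm excitation/540 nm emission filters. Fluorescence converted to Alexa 488 dye-equivalent concentration via an on-plate six-point A488 standard curve.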
Fluorescein autfl – qHTS Assay for Spectroscopic Profiling in Fluorescein Spectral Region | Compound autofluorescence, 480/540 nm, fluorescein-equivalent; stronger effect = higher value | max fluorescein-equivalent concentration, M | hit rate 0.91% among 59,000 | AID 593, 2007; in the data active = max fluorescein-equivalent concentration above about 10 nM; inconclusive = between about 1.1 nM and that limit
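Compounds were pin-transferred into 100 mM Tris buffer, pH 8.0, and incubated 15 min at room temperature. Fluorescence was read at 480 nm excitation/540 nm emission. Signals were normalized to an on-plate six-point fluorescein standard curve as dye-equivalent concentration.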
Rhodamine autofl – qHTS Assay for Spectroscopic Profiling in Rhodamine Spectral Region; max dye-equivalent concentration, M; Rhodamine-region fluorescence, 547/598 nm, Tris buffer; stronger effect = higher value; hit rate 0.05% among 59,000; in the data active = max dye-equivalent concentration above about 11 nM; inconclusive = between about 1.1 nM and that limit
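Intensities are converted to rhodamine-equivalent concentration using a six-point rhodamine standard on each plate. Compounds sit 15 min at room temperature in 100 mM Tris buffer, pH 8.0; read uses the 547/598 nm excitation/emission pair.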
TexasRed autofl – qHTS Assay for Spectroscopic Profiling in Texas Red Spectral Region | Compound fluorescence, Texas Red channel, 547/618 nm; stronger effect = higher value | max dye-equivalent concentration, M | hit rate 0.06% among 59,000 | AID 587, 2007; in the data active = max dye-equivalent concentration above about 10 nM; inconclusive = between about 1.1 nM and that limit
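Compound titrations in 100 mM Tris pH 8.0 were incubated 15 min at room temperature and read at 547 nm excitation / 618 nm emission. Texas Red six-point standard curve on each plate converted fluorescence to dye-equivalent concentration.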
Numbers without * were called inactive; i = inactive; ? = inconclusive; ! = not active in a repeat. Rows were chosen to be rich in hits. Some 0.96% of all compounds tested hit in one or more screens of this group. Unless noted, no rule for the calls is given here.

SMILES	A647 fluor	Resorufin autofl	A488 autofl	Fluorescein autfl	Rhodamine autofl	TexasRed autofl
CCOC(=O)C1CCCN(c2nc3ccccc3nc2C(C#N)C(=O)NCc2ccccc2)C1 (stereo not drawn)	1e-09	i	5e-08M*	8.6e-07M*	i	i
C=C/C(C)=C/[C@]1(C)SC(=O)C(C)=C1O	1.9e-08	i	i	?	i	i
c1ccc(Cn2nnc3c(NCCN4CCOCC4)ncnc32)cc1	1.8e-08	i	i	i	i	i
Cc1ccc(-c2c3c(=O)n(C)c(=O)n(C)c3cn2N2CCOCC2)cc1	5.9e-09	i	i	?	i	i
CCCCNC(=O)c1cc2c(=O)n3cccc(C)c3nc2n(Cc2ccncc2)c1=N	3.2e-09	i	i	1.6e-08M*	i	?
COc1ccccc1C1C=C(c2ccc(Cl)cc2)Nc2nc(N3C(=O)CCC3=O)nn21 (stereo not drawn)	4.4e-08	i	i	?	i	i
O=C(c1ccco1)[C@@H]1[C@@H]2C(=O)N(c3ccccc3)C(=O)[C@@H]2C2c3ccccc3C=CN21 (stereo partly drawn)	4e-09	i	i	1.8e-08M*	i	i
CCOC(=O)N1CCN(C2=Nc3cccc4cccc2c34)CC1	1e-09	i	?	4.8e-08M*	i	i
Cc1ccc(N2C(=O)[C@@H]3[C@H](C2=O)C2c4ccccc4C=CN2[C@@H]3C(=O)c2ccco2)cc1 (stereo partly drawn)	1e-09	i	i	1.1e-08M*	i	?
CCN(CC)c1ccc2c(c1)OC(N)=C(C#N)C2c1cccnc1 (stereo not drawn)	1.3e-08	i	?	4.8e-08M*	i	i
O=C1CCCc2c1cc(C(=O)Nc1ccc(Cl)cn1)c(=O)n2-c1ccccc1	9.4e-09	i	i	i	i	i
O=c1oc2c(CN3CCOCC3)c(O)ccc2c2c1CCC2	6.5e-09	i	i	i	i	i
CN(C)c1ncc2nc(-c3cccs3)c(=O)n(C)c2n1	1.5e-08	i	i	1.5e-08M*	i	i
CCN(CC)c1ccc2cc(C(=O)Nc3ccccn3)c(=O)oc2c1	4.3e-08	i	2.6e-08M*	5.4e-07M*	i	i
CC(=O)O[C@H]1C(=O)[C@]2(C)[C@H]([C@H](OC(=O)c3ccccc3)[C@@]3(O)C[C@H](OC(=O)[C@@H](O)[C@@H](NC(=O)c4ccccc4)c4ccccc4)C(C)=C1C3(C)C)[C@]1(OC(C)=O)CO[C@@H]1C[C@@H]2O	1.6e-08	i	i	i	i	i
C[C@@H]1C(=O)O[C@H]2[C@@H](O)[C@@]34[C@H]5C[C@H](C(C)(C)C)[C@@]36[C@H](OC(=O)[C@@H]6O)O[C@@]4(C(=O)O5)[C@@]12O	2.8e-09	i	i	i	i	i
O=c1c2ccccc2oc2cc(O)c([C@@H]3COC[C@@H](CO)[C@@H](O)[C@@H](O)[C@H]3O)c(O)c12	1.5e-08	i	i	?	i	i
CCN(CC)c1nc2ccccc2nc1C(C#N)C(=O)NCCCOC (stereo not drawn)	6.7e-09	i	i	?	i	i
O=C1N=C(O)CN1/N=C\c1ccc(-c2ccc([N+](=O)[O-])cc2)o1	1e-09	i	?	4.2e-08M*!	i	?
NC(=O)N1c2ccccc2CC(=O)c2ccccc21	1e-09	i	?	3.3e-08M*	i	i
OC[C@@H]1O[C@@H](n2cnc3c(NCCc4ccccc4)ncnc32)[C@@H](O)[C@H]1O	1.4e-08	i	i	i	i	i
CCOC(=O)c1ccc(N2C(=O)C3C(C2=O)C(C(=O)c2ccc(Cl)cc2)N2CCCC32)cc1 (stereo not drawn)	5.7e-09	i	?	5.6e-08M*	i	i
CC(=O)OC(C)(C)N=Nc1ccc(Br)cc1	2.1e-08	i	i	i	i	i
C[C@H]1C[C@@H]2[C@H]3CCC4=CC(=O)C=C[C@@]4(C)[C@]3(Cl)[C@@H](Cl)C[C@]2(C)[C@]1(O)C(=O)COP(=O)(O)O	1e-09	i	i	i	i	i
COc1cccc(Nc2ncc3nc(-c4cn(C)c5ccccc45)c(=O)n(CCC#N)c3n2)c1	2.5e-08	i	i	2.4e-08M*	i	i
SMILES	A647 fluor	Resorufin autofl	A488 autofl	Fluorescein autfl	Rhodamine autofl	TexasRed autofl
CN(C)S(=O)(=O)N1CCc2ccccc21	4.1e-09	i	i	i	i	i
C[C@@H](CN1CCC(Cc2ccccc2)CC1)[C@H](O)c1ccc(O)cc1	5.6e-09	i	i	i	i	?
c1ccc2c(c1)CCC[C@H]2C1=NCCN1	5.7e-09	i	i	?	i	?
CC(C)(C)c1cc(/C=C(\C#N)C(N)=S)cc(C(C)(C)C)c1O	7.9e-09	i	i	2.8e-08M*	i	i
CCn1c(CSc2nnc(-c3cccnc3)n2-c2ccccc2C)nc2cc(C(=O)O)ccc21	?	2.2e-07M*	i	?	2.6e-07M*	4.2e-07M*
Cc1ccc(S(=O)(=O)OC2CCN(C)CC2)cc1	1e-09	i	i	i	i	i
CCn1cc(C(=O)NCc2ccco2)c(=O)c2cc(S(=O)(=O)N3CCCCCC3)ccc21	1e-09	i	i	i	i	i
COc1cccc2c1[C@@H]1CN(CCCCn3c(=O)[nH]c4c(sc5ncc(-c6ccccc6)nc54)c3=O)C[C@H]1CO2	1.8e-09	i	i	?	i	i
CC(C)N1CC2=C(OC(N)=C(C#N)C2c2cccnc2)/C(=C/c2cccnc2)C1 (stereo not drawn)	6.2e-09	i	i	?	i	1.3e-08M*
O=C(COC(=O)c1cnccn1)Nc1ccc(Cl)cc1	3.2e-09	i	i	1.1e-08M*	i	i
CCn1nc(-c2ccccc2)c2nc3ccccc3nc21	1e-09	i	1.2e-08M*	2.4e-07M*	i	i
C/C(=C\COc1cc(=O)[nH]c2ccccc12)CC[C@@H](O)C(C)(C)O	1e-09	i	i	i	i	i
N#Cc1c(/N=C/c2ccco2)sc2c1CCCCC2	1e-09	i	i	i	i	i
CCOC(=O)C(C(=O)OCC)c1cc(Br)c2noc3c2c1C(=O)c1ccccc1-3	5.6e-09	i	1.2e-08M*	2.6e-07M*	i	i
C[C@H](N)C1CCC(C(=O)Nc2ccncc2)CC1 (stereo partly drawn)	1.1e-08	i	i	i	i	?
O=C(CN1c2cccc3cccc(c23)S1(=O)=O)N1CCOCC1	3.3e-08	i	?	3.7e-08M*	i	i
COc1ccc2c(OC)c3ccoc3nc2c1OC	1e-09	i	i	1e-08M*!	i	?
CCCn1nc(-c2ccccc2)c2nc3ccccc3nc21	3.6e-08	i	1.1e-08M*	2e-07M*	i	i
CC(C)[C@@H]1O[C@H](/C=C\c2ccccc2)OCC1(C)C	3.4e-08	i	i	?	i	i
NC(N)=N[C@H](CCC(=O)O)C(=O)O	5.7e-08	i	i	?	i	i
